# Test results published in PubChem BioAssay AID1159580 (chemical genetic matrix, 2015).
# Values joined by “and” are separate entries in the source; they are usually repeats but may differ in a detail not shown here. Equal values may be shown once. Among all 5,500 compounds or so, about 2,000 (36%) were called active. Another 18% or so got no clear call; they are omitted. The list shows a part of the results. Values without a mark were called inactive. Cut-off read from the data, not from the text of the source: active = normalized growth mostly below about 0.91 (no sharp cut-off); inconclusive = no clear call, values can overlap the other calls; inactive = mostly above about 0.92.
# Test: chemical genetic growth profiling, strain panel (AID 1159580);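 note: tested at 20 µM; growth read once vehicle control cultures reached saturation at 30 °C; 1 = growth at the plate median or of vehicle wells; lower values mean less growth of the strain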
# Conditions: S. cerevisiae deletion strains, growth OD
compound,measurement,setting,value
CCCCCCCCCCCC[C@H](C(=O)O)[C@@H](C)C(=O)O,normalized growth,"locus YAL013W, strain DEP1, active compounds read low",0.992
same,normalized growth,"locus YAL021C, strain ccr4, active compounds read low",1.02
same,normalized growth,"locus YAL026C, strain drs2, active compounds read low",0.952
same,normalized growth,"locus YAL030W, strain snc1, active compounds read low",0.984
same,normalized growth,"locus YBL061C, strain skt5, active compounds read low",0.982
same,normalized growth,"locus YBR009C, strain hhf1, active compounds read low",0.994
same,normalized growth,"locus YBR021W, strain FUR4, active compounds read low",0.995
same,normalized growth,"locus YBR023C, strain chs3, active compounds read low",0.982
same,normalized growth,"locus YBR171W, strain sec66, active compounds read low",0.936
same,normalized growth,"locus YBR229C, strain ROT2, active compounds read low",0.993
same,normalized growth,"locus YBR231C, strain swc5, active compounds read low",0.986
same,normalized growth,"locus YBR279W, strain paf1, active compounds read low",0.976
same,normalized growth,"locus YCL011C, strain gbp2, active compounds read low",0.995
same,normalized growth,"locus YCL016C, strain dcc1, active compounds read low",0.996
same,normalized growth,"locus YCL029C, strain bik1, active compounds read low",1.02
same,normalized growth,"locus YCL061C, strain MRC1, active compounds read low",0.963
same,normalized growth,"locus YCL069W, strain vba3, active compounds read low",0.975
same,normalized growth,"locus YCR088W, strain abp1, active compounds read low",0.976
same,normalized growth,"locus YDL005C, strain med2, active compounds read low",0.995
same,normalized growth,"locus YDL035C, strain GPR1, active compounds read low",0.995
same,normalized growth,"locus YDL040C, strain nat1, active compounds read low",0.977
same,normalized growth,"locus YDL074C, strain BRE1, active compounds read low",0.986
same,normalized growth,"locus YDL101C, strain DUN1, active compounds read low",1.02
same,normalized growth,"locus YDL134C, strain PPH21, active compounds read low",0.993
same,normalized growth,"locus YDL185W, strain tfp1, active compounds read low",1.03
same,normalized growth,"locus YDL192W, strain arf1, active compounds read low",1.01
same,normalized growth,"locus YDR001C, strain nth1, active compounds read low",0.966
same,normalized growth,"locus YDR069C, strain doa4, active compounds read low",0.999
same,normalized growth,"locus YDR101C, strain arx1, active compounds read low",1.01
same,normalized growth,"locus YDR137W, strain rgp1, active compounds read low",0.929
same,normalized growth,"locus YDR150W, strain NUM1, active compounds read low",0.998
same,normalized growth,"locus YDR159W, strain sac3, active compounds read low",0.902
same,normalized growth,"locus YDR162C, strain NBP2, active compounds read low",1.01
same,normalized growth,"locus YDR195W, strain ref2",0.98
same,normalized growth,"locus YDR297W, strain sur2, active compounds read low",0.976
same,normalized growth,"locus YDR318W, strain mcm21, active compounds read low",1.02
same,normalized growth,"locus YDR334W, strain swr1, active compounds read low",0.985
same,normalized growth,"locus YDR335W, strain msn5, active compounds read low",0.986
same,normalized growth,"locus YDR388W, active compounds read low",1.01
same,normalized growth,"locus YDR392W, strain spt3, active compounds read low",0.832
same,normalized growth,"locus YDR502C, strain sam2, active compounds read low",1.02
same,normalized growth,"locus YEL003W, strain gim4, active compounds read low",0.995
same,normalized growth,"locus YEL037C, strain rad23, active compounds read low",0.976
same,normalized growth,"locus YEL061C, strain CIN8 (second series), active compounds read low",0.957
same,normalized growth,"locus YEL061C, strain CIN8, active compounds read low",0.988
same,normalized growth,"locus YER015W, strain faa2, active compounds read low",0.985
same,normalized growth,"locus YER016W, strain bim1, active compounds read low",0.984
same,normalized growth,"locus YER110C, active compounds read low",1
same,normalized growth,"locus YER111C, strain swi4, active compounds read low",0.938
same,normalized growth,"locus YER155C, strain BEM2 (second series), active compounds read low",0.874
same,normalized growth,"locus YER155C, strain BEM2, active compounds read low",0.979
same,normalized growth,"locus YER167W, strain BCK2, active compounds read low",1.01
same,normalized growth,"locus YFR010W, strain ubp6, active compounds read low",1.02
same,normalized growth,"locus YGL078C, strain dbp3, active compounds read low",0.98
same,normalized growth,"locus YGL086W, strain mad1, active compounds read low",1.01
same,normalized growth,"locus YGL167C, strain pmr1, active compounds read low",0.943
same,normalized growth,"locus YGL173C, strain kem1, active compounds read low",0.958
same,normalized growth,"locus YGL227W, strain vid30, active compounds read low",0.975
same,normalized growth,"locus YGL240W, strain doc1, active compounds read low",0.979
same,normalized growth,"locus YGL248W, strain PDE1, active compounds read low",1
same,normalized growth,"locus YGL253W, strain hxk2, active compounds read low",0.976
same,normalized growth,"locus YGR078C, strain PAC10, active compounds read low",1.01
same,normalized growth,"locus YGR135W, strain pre9, active compounds read low",1.01
same,normalized growth,"locus YGR229C, strain SMI1, active compounds read low",0.999
same,normalized growth,"locus YGR252W, strain gcn5, active compounds read low",1.05
same,normalized growth,"locus YHR013C, strain ard1, active compounds read low",1.01
same,normalized growth,"locus YHR027C, strain rpn1, active compounds read low",0.984
same,normalized growth,"locus YHR030C, strain SLT2, active compounds read low",0.993 and 0.941
same,normalized growth,"locus YHR079C, strain IRE1 (second series), active compounds read low",1
same,normalized growth,"locus YHR079C, strain IRE1, active compounds read low",0.953
same,normalized growth,"locus YHR094C, strain hxt1, active compounds read low",0.989
same,normalized growth,"locus YHR129C, strain ARP1, active compounds read low",0.989
same,normalized growth,"locus YHR142W, strain chs7, active compounds read low",1.02
same,normalized growth,"locus YHR200W, strain rpn10, active compounds read low",1.02
same,normalized growth,"locus YIL066C, strain RNR3, active compounds read low",0.992
same,normalized growth,"locus YIL073C, strain SPO22, active compounds read low",1.06
same,normalized growth,"locus YIL125W, strain kgd1, active compounds read low",0.997
same,normalized growth,"locus YIR030C, strain dcg1, active compounds read low",1
same,normalized growth,"locus YJL092W, strain hpr5, active compounds read low",0.967
same,normalized growth,"locus YJL095W, strain BCK1 (second series), active compounds read low",0.992
same,normalized growth,"locus YJL095W, strain BCK1, active compounds read low",1.01 and 0.953
same,normalized growth,"locus YJL115W, strain asf1, active compounds read low",0.94
same,normalized growth,"locus YJL129C, strain trk1, active compounds read low",0.797 (active)
same,normalized growth,"locus YJL134W, strain LCB3, active compounds read low",0.991
same,normalized growth,"locus YJL154C, strain vps35, active compounds read low",0.99
same,normalized growth,"locus YJL164C, strain tpk1, active compounds read low",0.999
same,normalized growth,"locus YJL166W, strain qcr8, active compounds read low",0.992
same,normalized growth,"locus YJL168C, strain set2, active compounds read low",1
same,normalized growth,"locus YJL187C, strain SWE1 (second series), active compounds read low",1
same,normalized growth,"locus YJL187C, strain SWE1, active compounds read low",0.971
same,normalized growth,"locus YJR043C, strain POL32, active compounds read low",0.996
same,normalized growth,"locus YJR066W, strain TOR1, active compounds read low",0.884
